PAFAH1B3 inh = PAFAH1B3 enzyme inhibitors, primary screen, biochemical, fluorescence polarization, human. Platelet-activating factor acetylhydrolase IB subunit alpha1 (Homo sapiens), Q15102. recombinant PAFAH1B3, FP-rhodamine probe. inhibition, % at 3.39 µM. 0.28% of 340,000 active;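 active = inhibition above the screen-wide average of all tested compounds plus 3 SD, cut at about 25% in these data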;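 note: 0% = enzyme with DMSO only and 100% = wells lacking PAFAH1B3 protein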
LYPLA2 counter = LYPLA2 inhibitors, primary screen, counter-screen for PME1 inhibitor project, biochemical, fluorescence polarization, FP-Rh probe ABPP; Acyl-protein thioesterase 2 (Homo sapiens), O95372; recombinant LYPLA2; inhibition, % at 5.9 µM; 0.38% of 320,000 active; AID 2177, 2009;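 active = inhibition above the screen-wide mean plus 3 SD, limit set per campaign, cut at about 26% in these data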;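 note: 0% = LYPLA2 with DMSO and 100% = wells lacking LYPLA2 enzyme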
Target sequence (O95372 whole entry, looked up): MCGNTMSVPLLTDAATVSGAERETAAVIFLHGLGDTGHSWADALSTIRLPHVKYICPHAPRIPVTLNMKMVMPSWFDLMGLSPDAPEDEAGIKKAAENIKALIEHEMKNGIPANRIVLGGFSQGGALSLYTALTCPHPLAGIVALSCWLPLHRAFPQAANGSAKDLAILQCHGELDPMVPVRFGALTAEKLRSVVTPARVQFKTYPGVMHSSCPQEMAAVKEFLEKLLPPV
PAFAH2 inh = PAFAH2 enzyme inhibitors, primary screen, biochemical, fluorescence polarization, human; recombinant PAFAH2, FP-rhodamine activity probe; inhibition, % at 3.39 µM; 0.99% of 340,000 active;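 active = inhibition above the mean over all tested compounds plus 3 SD, cut at about 30% in these data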;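 note: inhibitors block probe labeling of enzyme so polarization drops; 0% = enzyme with DMSO and 100% = wells lacking PAFAH2 protein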
PAFAH1B2 FP inh = PAFAH1B2 enzyme inhibitors, primary screen, biochemical, fluorescence polarization, human. Platelet-activating factor acetylhydrolase IB subunit alpha2 (Homo sapiens), P68402. recombinant PAFAH1B2, FP-rhodamine activity probe. inhibition, % at 3.39 µM. 1.2% of 340,000 active;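 active = inhibition above the mean of all tested compounds plus 3 SD, cut at about 24% in these data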;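 note: 0% = enzyme with DMSO and 100% = wells lacking PAFAH1B2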
LYPLA1 counter = LYPLA1 inhibitors, primary screen, counter-screen for PME1 inhibitor project, biochemical, fluorescence polarization, FP-Rh probe ABPP; inhibition, % at 5.9 µM; recombinant LYPLA1; 0.16% of 320,000 active; Acyl-protein thioesterase 1 (Homo sapiens), O75608;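 active = inhibition above the mean of all tested compounds plus 3 SD, set per campaign, cut at about 14% in these data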;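 note: inhibitors block serine hydrolase probe labeling of LYPLA1 so polarization falls; 0% = enzyme with DMSO and 100% = wells lacking LYPLA1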
pPAFAH inh = pPAFAH enzyme inhibitors, primary screen, biochemical, fluorescence polarization, human. Platelet-activating factor acetylhydrolase (Homo sapiens), Q13093. recombinant pPAFAH, FP-rhodamine probe fluorescence polarization. inhibition, % at 3.39 µM. 1.5% of 330,000 active. AID 463082, 2010;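 active = inhibition above the mean inhibition across the screen plus 3 SD, cut at about 25% in these data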;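 note: inhibitors block binding of the rhodamine activity-based probe so polarization drops; 0% = enzyme with DMSO and 100% = wells lacking pPAFAH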
Target sequence (Q13093 whole entry, looked up): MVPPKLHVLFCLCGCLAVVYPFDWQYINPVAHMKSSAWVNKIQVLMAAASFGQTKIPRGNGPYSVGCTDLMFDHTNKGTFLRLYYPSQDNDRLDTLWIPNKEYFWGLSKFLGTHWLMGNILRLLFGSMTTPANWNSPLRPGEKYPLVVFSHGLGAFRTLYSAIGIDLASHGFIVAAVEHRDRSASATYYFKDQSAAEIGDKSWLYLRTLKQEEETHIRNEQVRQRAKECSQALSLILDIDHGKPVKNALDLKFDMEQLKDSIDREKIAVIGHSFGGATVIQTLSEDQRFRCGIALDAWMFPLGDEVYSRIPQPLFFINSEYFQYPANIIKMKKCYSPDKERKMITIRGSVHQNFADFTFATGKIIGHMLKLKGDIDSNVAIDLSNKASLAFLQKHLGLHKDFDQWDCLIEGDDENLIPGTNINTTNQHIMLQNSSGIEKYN
pPAFAH confirm = pPAFAH (PLA2G7) enzyme inhibitors, confirmation, biochemical, fluorescence polarization, human | shares compounds with pPAFAH inh | recombinant pPAFAH, FP-Rh probe fluorescence polarization | inhibition, % at 3.39 µM | 72% of 2,300 active | AID 463230, 2010;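 active = mean inhibition of the triplicate above the hit cutoff set for the earlier primary screen, cut at about 25% in these data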;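 note: 0% = enzyme with DMSO and 100% = wells lacking pPAFAH enzyme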
Numbers without * were called inactive; . = no result shown. The list is not random: actives were taken first. Their share in the collection is about 2.9%.

SMILES | PAFAH1B3 inh | LYPLA2 counter | PAFAH2 inh | PAFAH1B2 FP inh | LYPLA1 counter | pPAFAH inh | pPAFAH confirm
COc1cc(/C=N/NC(=O)C(Cc2c[nH]c3ccccc23)NC(=O)OCC(C)C)cc([N+](=O)[O-])c1O (stereo unspecified) | 5 | 0 | 9 | 17 | 0 | 37* | 31*
Oc1c(Cl)cc(Cl)cc1/C=N/NC(=S)NC1CC2C=CC1C2 (stereo unspecified) | 26* | 0 | 68* | 21 | -1 | 36* | 34*
O=c1c2cc(NC(=S)N3CCCCC3)ccc2nc2n1CCCCC2 | 3 | 2 | 5 | 4 | 3 | 7 | .
CCOc1ccc(C(=O)Nc2nc(C)cc(C)n2)cc1[N+](=O)[O-] | 4 | 1 | -1 | 0 | 2 | 4 | .
O=C(NCc1ccc(OC(F)(F)F)cc1)C1CC(c2c(Cl)cccc2Cl)=NO1 (stereo unspecified) | 2 | -6 | -8 | 10 | -3 | 38* | 22
C=CCOc1c(Br)cc(C2C3=C(CCCC3=O)N(C)C3=C2C(=O)CCC3)cc1OCC | -2 | -3 | 9 | 4 | -8 | 39* | 5
COC(=O)c1cc(O)cc(OC)c1Oc1cc(C)cc(O)c1C(=O)O | 10 | 8 | 12 | 6 | 2 | 35* | 23
CCOC(=O)C1Nc2ccc(C(=O)O)cc2C2C=CCC12 (stereo unspecified) | 49* | -7 | 18 | 24 | -14 | 40* | 7
CS(=O)(=O)c1ccc(Oc2ccc(-c3nnco3)cc2)c([N+](=O)[O-])c1 | 1 | 3 | -5 | 4 | 0 | -2 | .
O=C(O)c1cc(O)c2c(c1)[C@H]([C@H]1c3cc(C(=O)O)cc(O)c3C(=O)c3c(O[C@@H]4O[C@H](CO)[C@@H](O)[C@H](O)[C@H]4O)cccc31)c1cccc(OC3O[C@H](CO)[C@@H](O)[C@H](O)[C@H]3O)c1C2=O (stereo partly specified) | 80* | 75* | 90* | 77* | 10 | 94* | 99*
C/C(CC(=O)N1CCN(C=O)CC1)=N\NC(=O)c1cc2ccccc2cc1O | 13 | 5 | 8 | 5 | -1 | 54* | 9
CC(=O)CN1Cc2ccccc2/C1=N\C(=O)Nc1ccccc1 | 9 | -1 | 0 | -1 | 1 | 71* | 7
COP(=O)(OC)c1nc(-c2cccc3ccccc23)oc1NCCc1ccccc1 | 8 | 6 | 4 | 3 | -2 | 38* | 31*
Cc1c(N=C2NC(=O)/C(=C/c3ccc(O)cc3)S2)c(=O)n(-c2ccccc2)n1C | 14 | 4 | 6 | -1 | 1 | 7 | .
COc1cccc(=O)c2c(C)n(CC(=O)c3ccccc3)c(C)c12 | 7 | -4 | 8 | 2 | -5 | 38* | 16
Cc1csc(Sc2ccc(C(=O)OCC(=O)Nc3ccc(OC(F)(F)F)cc3)cc2[N+](=O)[O-])n1 | 7 | -22 | -1 | 0 | -12 | 2 | .
Cc1ccc2oc(=S)n(C)c2c1 | 5 | 1 | 3 | 4 | 2 | 2 | .
CC(=O)NC(c1cccs1)c1cc([N+](=O)[O-])c2cccnc2c1O (stereo unspecified) | 4 | -4 | 3 | 5 | -3 | 49* | 46*
O=C(O)C1Nc2c(C(=O)N3CCOCC3)cccc2C2C=CCC12 (stereo unspecified) | 1 | -10 | 23 | 7 | -5 | 20 | .
COc1ccc(S(=O)(=O)Nc2c(C)n(C)n(-c3ccccc3)c2=O)c(Cl)c1Cl | -2 | -1 | -3 | 3 | -1 | 62* | 6
Cc1ccc(S(=O)(=O)N2[C@@H](c3ccc(C(C)(C)C)cc3)C(C(=O)O)=CC[C@H]2c2ccc(Cl)cc2)cc1 | -6 | . | -2 | 90* | . | 37* | 54*
CS/C(N)=N/N=C/c1cc(C)ccc1O | 7 | -2 | 0 | 2 | 0 | -1 | .
O=C1c2ccccc2[C@@H]2C[C@@H](O)[C@H](Nc3cccc(Cl)n3)CCN12 | 9 | . | 69* | 2 | . | 36* | 23
CCN(CC)S(=O)(=O)c1ccc2c(c1)nc(CCC(=O)O)n2C | -2 | -1 | -1 | -5 | 2 | 3 | .
O=C(CSc1nnc(SCc2ccccc2)s1)N/N=C/C=C/c1ccco1 | 5 | 9 | 23 | -4 | 1 | 44* | 40*
SMILES | PAFAH1B3 inh | LYPLA2 counter | PAFAH2 inh | PAFAH1B2 FP inh | LYPLA1 counter | pPAFAH inh | pPAFAH confirm
Cc1cc(C)c2c(c1)NC(C(=O)O)C1CC=CC21 (stereo unspecified) | 10 | 6 | 50* | 19 | -1 | 68* | 33*
O=C(O)CNC(=S)N(Cc1ccccc1Cl)C1CCCCC1 | 5 | 7 | 7 | 3 | 3 | -1 | .
CSC1(SC2=NCCN2)SC2(NCCN2)S1 | 3 | . | 4 | 2 | . | . | .
O=C(CCN1C(=O)/C(=C/c2ccco2)SC1=S)Nc1ccc(C(=O)O)c(O)c1 | 10 | -12 | 7 | 6 | -8 | 40* | 18
NC(=O)COC(=O)c1ccc(Oc2ccccc2)cc1 | 13 | 3 | 6 | 3 | -2 | 1 | .
Nc1ccc2nc(-c3cccc(-c4nc5ccc(N)cc5[nH]4)n3)[nH]c2c1 | 30* | -31 | 13 | 32* | -8 | 35* | 54*
N=C1c2c(cc(=O)n3c2[nH]c2ccccc23)CN1CCN1CCOCC1 | -2 | 1 | 4 | 3 | 2 | 36* | 23
O=C(O)c1ccc2nc(-c3ccccc3)c(-c3ccccc3)nc2c1 | 0 | 9 | -2 | 22 | 2 | 6 | .
Nc1ccc2c(c1)-c1ccccc1S(=O)(=O)N2 | 21 | 6 | 23 | 5 | -4 | 65* | 8
COc1cc(CCc2ccccc2)c(C(=O)O)c(O)c1C/C=C(/C)CCC=C(C)C | 10 | . | 18 | 23 | . | 72* | 59*
CN(C)/C=C/C(=O)/C=C/c1ccc(Cl)cc1 | 6 | -9 | 7 | 6 | -4 | 37* | 4
O=c1c2c3c(sc2nc2n1N=C(c1cccs1)CS2)CCCC3 | 9 | -4 | 5 | -6 | -1 | -10 | .
